Screening data deposited in PubChem BioAssay by Broad Institute.
MITF TRPM1 HTS: MITF TRPM1 promoter activation in melanoma cells. SK-MEL-5 TRPM1-promoter luciferase, 24 h; % of positive control, neutral wells = 0. activation, % at 12.5 µM. hit rate 0.75% among 300,000;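 active = mean activation of at least 80% with every replicate also reaching 80%; inconclusive = mean reaches 80% but some replicate falls short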;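 note: 0% = neutral control wells and 100% = parthenolide positive control wells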
AF4-AF9 inh: MLL-AF4/AF9 protein interaction inhibition; AlphaScreen, biotin-AF4 peptide binding to FLAG-AF9; inhibition, % at 10 µM; hit rate 0.47% among 350,000;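 active = every replicate reaching a set inhibition limit, whatever the replicate mean, cut at about 25% in these data; inconclusive = mean inhibition reaches that limit but some replicates miss it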;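 note: 0% = plate neutral control median and 100% = total signal loss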
Target sequence (P42568 whole entry, looked up): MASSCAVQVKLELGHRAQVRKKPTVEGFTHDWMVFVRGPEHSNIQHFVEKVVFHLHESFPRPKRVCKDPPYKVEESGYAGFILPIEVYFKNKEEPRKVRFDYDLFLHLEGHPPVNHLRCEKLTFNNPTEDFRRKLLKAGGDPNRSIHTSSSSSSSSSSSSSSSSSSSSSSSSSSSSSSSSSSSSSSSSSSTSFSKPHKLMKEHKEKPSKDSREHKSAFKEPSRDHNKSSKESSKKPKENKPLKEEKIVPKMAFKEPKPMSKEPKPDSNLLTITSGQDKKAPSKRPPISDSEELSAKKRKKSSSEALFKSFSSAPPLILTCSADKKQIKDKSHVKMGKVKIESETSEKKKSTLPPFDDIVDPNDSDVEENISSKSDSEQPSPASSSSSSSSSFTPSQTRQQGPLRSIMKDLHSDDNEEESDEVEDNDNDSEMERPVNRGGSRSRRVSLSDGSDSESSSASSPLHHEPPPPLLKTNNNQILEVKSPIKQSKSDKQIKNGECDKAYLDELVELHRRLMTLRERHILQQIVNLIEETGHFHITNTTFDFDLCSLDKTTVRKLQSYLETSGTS
esBAF inh: SWI/SNF esBAF complex inhibition | mouse ES cells, Bmi1-luciferase knock-in reporter, 24 h; 100% = twice the neutral-well signal | reporter increase, % at 12.5 µM | hit rate 2% among 350,000 | AID 602393; in the data active = activation above about 40%; inconclusive = no clear call, values can overlap the other calls;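 note: 0% = median of the plate's neutral control wells and 100% = double that signal; a rise in the Bmi1 reporter signal indicates esBAF inhibition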
Ecoli rRNA inh: selective bacterial rRNA inhibition in E. coli; E. coli WT GFP vs humanized-ribosome RFP mutants, fluorescence, 24 h; stronger effect = lower value; DMSO median 0, no signal -100; GFP signal change (wild-type ribosome), % (no concentration beside the values); hit rate 1.6% among 350,000;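 active = significant combined selectivity score with lowered wild-type GFP, culture density cut under 30%, mutant RFP and density less affected; inactive = any of these conditions unmet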
Wnt bcat act: activators of Wnt/beta-catenin signaling; Wnt/beta-catenin reporter cell assay, activator, plate reader; activation, % at 9.35 µM; hit rate 1.2% among 300,000; in the data active = activation above about 30%, passing the limit was not always enough; inconclusive = no clear call, values can overlap the other calls;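 note: 0% = neutral control wells and 100% = positive control wells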
Starred values were filed as active, the others as inactive; ! = not active in a repeat. In the library only some 3.7% were active in any assay of this set; here they are far more common.

Results for O=[N+]([O-])c1ccccc1N/N=C\c1ccccc1Cl ?
MITF TRPM1 HTS: 41; esBAF inh: 62*

How did O=C(NC1CCCCC1)C(c1cccc2ccccc12)n1c(=O)c(-c2cc3ccccc3[nH]2)nc2ccccc21 (configuration not stated) do in these assays?
AF4-AF9 inh: -15; Ecoli rRNA inh: 10; Wnt bcat act: -3

Results for O=C1CCCN1CCC(=O)N1CCCC(CO)(Cc2ccccc2)C1 (configuration not stated) ?
MITF TRPM1 HTS: 49; AF4-AF9 inh: -5; esBAF inh: 63*; Ecoli rRNA inh: 5; Wnt bcat act: 32*

Results for O=[N+]([O-])c1ccc(O)c(C2=NNC(c3ccccc3F)C2)c1 (configuration not stated) ?
MITF TRPM1 HTS: 51; AF4-AF9 inh: -9; esBAF inh: 19; Ecoli rRNA inh: -54*; Wnt bcat act: -2

How did CCOC(=O)C1(C)CCCN(C(=O)Cc2ccc3ccccc3c2)C1 (configuration not stated) do in these assays?
AF4-AF9 inh: -5; esBAF inh: 2; Ecoli rRNA inh: 0; Wnt bcat act: -3

Results for Cc1noc(C)c1S(=O)(=O)N(C)C[C@H]1OCCCC[C@H](C)Oc2ccc(NC(=O)Nc3cccc4ccccc34)cc2C(=O)N([C@@H](C)CO)C[C@@H]1C ?
AF4-AF9 inh: 1; esBAF inh: 4; Ecoli rRNA inh: 0

What do the screens show for `COC(=O)CCSCC(=O)Nc1nnc(C)s1`?
AF4-AF9 inh: 27*; esBAF inh: -7; Ecoli rRNA inh: 1; Wnt bcat act: -7

How did O=C1C2C3C=CC(C4CC34)C2C(=O)N1/N=C/c1ccc([N+](=O)[O-])s1 (configuration not stated) do in these assays?
MITF TRPM1 HTS: 20; AF4-AF9 inh: -4; Ecoli rRNA inh: 14; Wnt bcat act: 12

How did C[C@@H]1CCCCO[C@@H](CN(C)Cc2ccc3c(c2)OCO3)[C@H](C)CN([C@@H](C)CO)C(=O)c2cc(NS(=O)(=O)c3ccc(F)cc3)ccc2O1 do in these assays?
AF4-AF9 inh: 3; esBAF inh: -1; Ecoli rRNA inh: 2

How did Cc1cc(/C=C2/C(=O)NN(c3ccccc3)C2=O)c(C)n1-c1ccc(O)cc1 do in these assays?
MITF TRPM1 HTS: -1; AF4-AF9 inh: 4; Ecoli rRNA inh: -12; Wnt bcat act: 1

How did O=S(=O)(CCSc1nc2ccccc2o1)c1nc2ccccc2s1 do in these assays?
MITF TRPM1 HTS: -53; AF4-AF9 inh: 6; esBAF inh: 11; Ecoli rRNA inh: -32*!; Wnt bcat act: -1

What do the screens show for `COc1ccc(C(=O)Nc2cccc3c2CCCC3)c(OC)c1`?
AF4-AF9 inh: -2; Ecoli rRNA inh: 5; Wnt bcat act: 36*

Results for Cc1ccccc1NC(=O)c1c(C)nc(SCC(=O)OCc2ccccc2)c(C#N)c1-c1ccc(F)cc1 ?
MITF TRPM1 HTS: 6; AF4-AF9 inh: -2; Ecoli rRNA inh: -14; Wnt bcat act: -1

What do the screens show for `Cc1[nH]c2ccccc2c1/C=N/Nc1ccccn1`?
AF4-AF9 inh: 26*; Ecoli rRNA inh: -3; Wnt bcat act: 2

Results for CC(C)(C)C(=O)NN=C1CCC(c2ccccc2)CC1 (configuration not stated) ?
MITF TRPM1 HTS: -4; AF4-AF9 inh: 0; esBAF inh: -2; Ecoli rRNA inh: 17; Wnt bcat act: 0

How did S=C(NCc1ccco1)Nc1ccc(Br)cc1Cl do in these assays?
MITF TRPM1 HTS: 39; AF4-AF9 inh: 3; Ecoli rRNA inh: -37*; Wnt bcat act: 4

How did O=[N+]([O-])c1cnn2cc(Br)cnc12 do in these assays?
MITF TRPM1 HTS: -2; AF4-AF9 inh: -2; Ecoli rRNA inh: 5; Wnt bcat act: -1

Results for CC(C)(C)NC(=O)COc1ccc(-c2ccccc2)cc1 ?
MITF TRPM1 HTS: 65; esBAF inh: 57*

How did c1coc(-c2nc3ccccc3s2)c1 do in these assays?
MITF TRPM1 HTS: 42; AF4-AF9 inh: 1; Ecoli rRNA inh: 11; Wnt bcat act: 3

Results for Nc1n[nH]c(N)c1N=Nc1cccc(C(F)(F)F)c1 ?
MITF TRPM1 HTS: 33; AF4-AF9 inh: 0; esBAF inh: 51*; Ecoli rRNA inh: -11; Wnt bcat act: 2

Results for Cn1cccc1/C=C1\Cc2ccccc2C1=O ?
MITF TRPM1 HTS: 59; AF4-AF9 inh: -3; esBAF inh: 53*; Ecoli rRNA inh: 10; Wnt bcat act: 63*

How did O=C(C1CC1)N1CCC(c2nc(-c3ccc(S(=O)(=O)N4CCCC4)cc3)no2)CC1 do in these assays?
MITF TRPM1 HTS: -6; AF4-AF9 inh: -5; esBAF inh: 0; Ecoli rRNA inh: 2; Wnt bcat act: -4

How did NS(=O)(=O)c1ccc(Nc2nc(-c3cccc([N+](=O)[O-])c3)cs2)cc1 do in these assays?
MITF TRPM1 HTS: -2; AF4-AF9 inh: 1; esBAF inh: 2; Ecoli rRNA inh: -27*; Wnt bcat act: 8

Results for COCCn1c(-c2ccc(Br)cc2)csc1=Nc1cccnc1 ?
MITF TRPM1 HTS: 5; AF4-AF9 inh: 13; Ecoli rRNA inh: -19; Wnt bcat act: 2

How did CSc1nnc2c(n1)OC1(Nc3ccccc3-2)C(=O)Nc2ccccc21 (configuration not stated) do in these assays?
MITF TRPM1 HTS: -15; AF4-AF9 inh: -3; Ecoli rRNA inh: 0; Wnt bcat act: -1

What do the screens show for `C[C@@H]1CN([C@@H](C)CO)S(=O)(=O)c2ccc(C3=CCCC3)cc2O[C@@H]1CN(C)C(=O)C1CC1`?
Ecoli rRNA inh: -2

What do the screens show for `CCCCn1c(N)c(N(CCOC)C(=O)CSCc2ccc(Cl)c(Cl)c2)c(=O)[nH]c1=O`?
MITF TRPM1 HTS: -10; AF4-AF9 inh: 0; Ecoli rRNA inh: -2; Wnt bcat act: -4

What do the screens show for `CCOc1ccc(S(=O)(=O)N2CCCC(C(=O)NCC3CCCO3)C2)cc1Cl` (configuration not stated)?
MITF TRPM1 HTS: -6; AF4-AF9 inh: 1; Ecoli rRNA inh: -4; Wnt bcat act: -3

Results for Cc1cc(C)nc(SC2CCCCC2O)n1 (configuration not stated) ?
MITF TRPM1 HTS: -6; esBAF inh: 1; Ecoli rRNA inh: 7; Wnt bcat act: -13

Results for O=[N+]([O-])c1cccc(-c2nnc(-c3ccccc3F)o2)c1 ?
AF4-AF9 inh: -2; esBAF inh: 40; Ecoli rRNA inh: 1; Wnt bcat act: 49*

Results for NNc1nc2c(F)cc(F)cc2s1 ?
MITF TRPM1 HTS: 11; AF4-AF9 inh: 5; esBAF inh: 15; Ecoli rRNA inh: -25*; Wnt bcat act: 0

How did CSc1ccccc1NC(=O)C1CC(c2c(F)cccc2Cl)=NO1 (configuration not stated) do in these assays?
AF4-AF9 inh: 2; esBAF inh: inconclusive; Ecoli rRNA inh: -25*; Wnt bcat act: 0

How did Cc1csc2c(=O)sc(NC(=O)c3ccco3)nc12 do in these assays?
AF4-AF9 inh: -2; Ecoli rRNA inh: -3; Wnt bcat act: 1

Results for CCCc1cc(C(=O)Nc2ccc(F)cc2F)no1 ?
AF4-AF9 inh: 0; esBAF inh: 68*; Ecoli rRNA inh: -6; Wnt bcat act: 18

Results for Cc1ccc(C(=O)OCC(=O)Nc2ccc3c(c2)OCO3)o1 ?
MITF TRPM1 HTS: -1; esBAF inh: -2; Wnt bcat act: 1

What do the screens show for `O=C(Nc1cccc(O)c1)c1c(O)c2ccccc2[nH]c1=O`?
AF4-AF9 inh: 0; esBAF inh: -4; Ecoli rRNA inh: 24; Wnt bcat act: 19

How did CNc1oc(-c2ccc(OCc3ccccc3)cc2)nc1C#N do in these assays?
MITF TRPM1 HTS: 75; esBAF inh: 69*
